Compound activity: PubChem BioAssay, several laboratories
This is a sample that favours compounds with a hit; in the whole collection about 1.3% have one here.
3CLpro inhibitor: SARS-CoV 3CLpro protease inhibitors, primary screen, biochemical, quenched FRET; 290,000 tested, 0.14% active; recombinant SARS-CoV 3CLpro, quenched FRET peptide cleavage; inhibition, % at 6 µM; AID 1706, 2009; in the data active = inhibition above about 12%
TcdB GH inh: TcdB glycohydrolase inhibitors, primary screen, biochemical, single point, plate reader; TcdB glycohydrolase enzymatic assay; inhibition, % at 9.99 µM; 350,000 tested, 0.24% active; Toxin B (Clostridioides difficile), P18177; in the data active = inhibition above about 10%
SSB-PriA inh: inhibitors of Klebsiella pneumoniae PriA binding to SSB C-terminal tail, primary screen, biochemical, AlphaScreen | AlphaScreen SSBct-PriA binding, biotinylated peptide | inhibition, % at 33 µM | 430,000 tested, 0.6% active | AID 1272365, 2023; in the data active = inhibition mostly above about 37%, no sharp cut-off; inactive = mostly below about 20%;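 also: plate controls were negative control peptide for no effect and reference peptide for full effect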
DUSP3 inh: VHR1 phosphatase inhibitors, primary screen, biochemical, absorbance, uHTS; Dual specificity protein phosphatase 3 (Homo sapiens), P51452; recombinant VHR phosphatase, pNPP absorbance; inhibition, % at 13.3 µM; 290,000 tested, 0.52% active; in the data active = inhibition above about 50%
Target sequence (P51452 whole entry, looked up): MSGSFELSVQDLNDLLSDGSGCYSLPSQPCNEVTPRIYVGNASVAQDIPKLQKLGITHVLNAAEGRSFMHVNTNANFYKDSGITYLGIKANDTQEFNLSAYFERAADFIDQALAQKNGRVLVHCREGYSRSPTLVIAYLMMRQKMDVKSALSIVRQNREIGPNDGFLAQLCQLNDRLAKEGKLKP
CCHF vOTU inh-1: CCHFV vOTU protease inhibitors, primary screen, biochemical, Pep-AMC substrate, fluorescence; Crimean-Congo hemorrhagic fever virus L polyprotein viral ovarian tumor (vOTU) protease …; 370,000 tested, 0.55% active; inhibition, % at 11.5 µM; AID 651958, 2012; also: 0% = vehicle wells with enzyme and 100% = no enzyme wells
BH1578 lux ind: inducers of Vibrio cholerae quorum light production without autoinducers, primary screen, BH1578 luxS cqsA deficient, single point; 350,000 tested, 0.16% active; V. cholerae BH1578 lux reporter, luminescence, 6 h; activation, % at 18.7 µM; in the data active = activation mostly above about 9.7%, no sharp cut-off
CCHF vOTU inh-2: CCHFV vOTU protease inhibitors, confirmation, biochemical, Pep-AMC substrate, fluorescence | 1,900 tested, 17% active | shares compounds with CCHF vOTU inh-1 | Recombinant CCHFV vOTU | AID 686976, 2013 | inhibition, % at 11.5 µM
* hit, by the source's call; i = inactive; . = not tested or not shown. Rule as the data show it, unless noted: active = inhibition above about 30%; inactive = the rest.

SMILES	3CLpro inhibitor	TcdB GH inh	SSB-PriA inh	DUSP3 inh	CCHF vOTU inh-1	BH1578 lux ind	CCHF vOTU inh-2
O=C(CCc1ccc(S(=O)(=O)N2CCOCC2)cc1)Nc1c(F)cccc1F	.	1	-12	.	5	i	.
COc1coc(C(=O)N2CCN(c3ccccc3)CC2)cc1=O	.	.	-9	.	.	.	.
Cc1ccc(C=Nc2ccc(N(C)C)cc2)o1	4	-10	74	8	33*	4	-4
c1ccc(-c2ccc(-c3ccccc3)cc2)cc1	.	.	-3	.	.	.	.
O=C(NCC1CCN(C(=O)c2cccnc2)CC1)c1ccccc1S(=O)(=O)C(F)F	.	.	1	.	.	.	.
COc1ccc(OC)c(/C=C2\SC(=S)N(NS(=O)(=O)c3ccc(C)cc3)C2=O)c1	2	0	-6	.	33*	i	8
CC(C)C(=O)Nc1ccc(C(=O)NCCNC(=O)CCSc2ccccc2)cc1	.	.	8	.	.	.	.
COc1ccccc1N1CCN(CCNC(=O)C(=O)Nc2cccc(SC)c2)CC1	.	.	-30	.	.	.	.
COc1ccc(N2N=C(C(C)=O)S[C@@]23c2ccccc2C(c2ccc(Cl)cc2)=NN3c2ccccc2)cc1	.	.	-19	.	.	.	.
C=CC[C@@H](CC(=O)N(CCO)Cc1ccccc1)C(=O)N[C@@H](COC(=O)[C@H](CC=C)CC(=O)OC(C)(C)C)Cc1c[nH]c2ccccc12	.	-9	7	.	39*	0	15
COC(=O)C1=C(C)N(Cc2ccc(C(F)(F)F)cc2)C(=NCc2ccc(OC)cc2)NC1c1ccccc1C(F)(F)F (stereo unspecified)	.	1	.	.	35*	.	-6
CCCc1cc(-c2ccc(O)c(OCC)c2)c(C#N)c(N)n1	3	.	-3	-1	39*	5	4
Cc1c(Cl)cccc1NC(=O)N1CCN(c2cc(-n3ccnc3)ncn2)CC1	.	.	-10	.	.	.	.
Cc1ccc(Nc2nc(=O)[nH]nc2C)cc1	0	.	-13	24	-8	-3	.
CC12CC(c3ccccc3O1)C(C(=O)OCc1ccccc1)C(=O)N2 (stereo unspecified)	0	.	-30	-9	38*	0	-3
CCOc1ccc(/C=C/C(=O)Nc2ccccc2C(F)(F)F)cc1	6	.	-8	-8	30*	0	-13
CCOC(=O)c1sc(NC(=O)c2ccc(Br)o2)cc1C	3	.	-2	14	31*	1	-4
O=C(NCc1cccs1)C(=O)NCC(c1ccco1)N1CCN(c2ccccc2)CC1 (stereo unspecified)	0	-3	-6	2	31*	-4	-5
CC(=O)Oc1ccc(/C=C2/C(=O)N(c3ccccc3)N=C2C)cc1	1	0	-3	4	103*	-2	-12
O=C(NC[C@H](Cc1cccc(F)c1)N1CCCC1=O)c1ccc[nH]c1=O	.	.	-2	.	.	.	.
CSc1ncc(Cl)c(C(=O)Nc2nc3c(C)cccc3s2)n1	.	.	14	.	.	.	.
CCc1ccc(OCC(=O)Nc2ccc(S(=O)(=O)Nc3cc(C)on3)cc2)c(Br)c1	11	1	5	-29	44*	i	2
Cc1ccc(Cl)cc1N1CCN(C(=O)COc2ccc3c(c2)CCC3)CC1	2	1	-7	28	30*	-1	-12
